Several values for one entry are separate records, joined by “and”; a condition that tells them apart may be missing. Identical values can stand only once. The campaign covered roughly 5,500 compounds. About 2,000 (36%) were called active. About 18% were inconclusive and are not listed. No stated cut-off is given here; in the data, active means normalized growth mostly below about 0.91 (no sharp cut-off); inconclusive means no clear call, values can overlap the other calls; inactive means mostly above about 0.92. This is one part of the list.
Assay: chemical genetic growth profiling, strain panel (AID 1159580);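 further: tested at 20 µM; growth read once vehicle control cultures reached saturation at 30 °C; 1 = growth at the plate median or of vehicle wells; lower values mean less growth of the strain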
Conditions: S. cerevisiae deletion strains, growth OD
[1] = locus YMR307W, strain GAS1, hits give low values
[2] = locus YPL241C, strain CIN2, hits give low values

Measured: normalized growth

c1ccc(CN(CC2=NCCN2)c2ccccc2)cc1
inactive: locus YAL013W, strain DEP1, hits give low values 1.01 | locus YAL021C, strain ccr4, hits give low values 0.973 | locus YAL026C, strain drs2, hits give low values 0.999 | locus YAL030W, strain snc1, hits give low values 1.01 | locus YBL061C, strain skt5, hits give low values 1.03 | locus YBR009C, strain hhf1, hits give low values 0.998 | locus YBR021W, strain FUR4, hits give low values 1.02 | locus YBR023C, strain chs3, hits give low values 1.02 | locus YBR171W, strain sec66, hits give low values 1.02 | locus YBR229C, strain ROT2, hits give low values 1 | locus YBR231C, strain swc5, hits give low values 0.999 | locus YBR279W, strain paf1, hits give low values 1.02 | locus YCL011C, strain gbp2, hits give low values 0.989 | locus YCL016C, strain dcc1, hits give low values 0.976 | locus YCL029C, strain bik1, hits give low values 1.01 | locus YCL069W, strain vba3, hits give low values 1.02 | locus YCR088W, strain abp1, hits give low values 1.01 | locus YDL005C, strain med2, hits give low values 1.01 | locus YDL035C, strain GPR1, hits give low values 1.02 | locus YDL040C, strain nat1, hits give low values 1.02 | locus YDL074C, strain BRE1, hits give low values 1.01 | locus YDL101C, strain DUN1, hits give low values 1.01 | locus YDL134C, strain PPH21, hits give low values 1.01 | locus YDL185W, strain tfp1, hits give low values 1 | locus YDL192W, strain arf1, hits give low values 1 | locus YDR001C, strain nth1, hits give low values 1.01 | locus YDR069C, strain doa4, hits give low values 1.02 | locus YDR101C, strain arx1, hits give low values 0.994 | locus YDR137W, strain rgp1, hits give low values 0.967 | locus YDR159W, strain sac3, hits give low values 1 | locus YDR162C, strain NBP2, hits give low values 1.03 | locus YDR195W, strain ref2 1.02 | locus YDR297W, strain sur2, hits give low values 1.01 | locus YDR318W, strain mcm21, hits give low values 0.992 | locus YDR334W, strain swr1, hits give low values 1.02 | locus YDR335W, strain msn5, hits give low values 1 | locus YDR388W, hits give low values 1.01 | locus YDR392W, strain spt3, hits give low values 0.961 | locus YDR502C, strain sam2, hits give low values 1 | locus YEL003W, strain gim4, hits give low values 1.03 | locus YEL037C, strain rad23, hits give low values 1.01 | locus YEL061C, strain CIN8 (second series), hits give low values 1.01 | locus YEL061C, strain CIN8, hits give low values 1.01 | locus YER015W, strain faa2, hits give low values 0.999 | locus YER016W, strain bim1, hits give low values 1.01 | locus YER110C, hits give low values 0.992 | locus YER111C, strain swi4, hits give low values 1.03 | locus YER155C, strain BEM2 (second series), hits give low values 1.04 | locus YER155C, strain BEM2, hits give low values 0.997 | locus YER167W, strain BCK2, hits give low values 1.01 | locus YFR010W, strain ubp6, hits give low values 1.02 | locus YGL078C, strain dbp3, hits give low values 0.997 | locus YGL086W, strain mad1, hits give low values 0.997 | locus YGL167C, strain pmr1, hits give low values 1.03 | locus YGL173C, strain kem1, hits give low values 1.03 | locus YGL227W, strain vid30, hits give low values 1.01 | locus YGL240W, strain doc1, hits give low values 1.04 | locus YGL248W, strain PDE1, hits give low values 1 | locus YGL253W, strain hxk2, hits give low values 1 | locus YGR135W, strain pre9, hits give low values 1 | locus YGR252W, strain gcn5, hits give low values 0.997 | locus YHR013C, strain ard1, hits give low values 0.972 | locus YHR027C, strain rpn1, hits give low values 1.02 | locus YHR030C, strain SLT2, hits give low values 1.01 and 1.02 | locus YHR079C, strain IRE1 (second series), hits give low values 0.995 | locus YHR079C, strain IRE1, hits give low values 1.03 | locus YHR094C, strain hxt1, hits give low values 1 | locus YHR129C, strain ARP1, hits give low values 1.01 | locus YHR142W, strain chs7, hits give low values 1 | locus YHR200W, strain rpn10, hits give low values 1.01 | locus YIL066C, strain RNR3, hits give low values 1.03 | locus YIL073C, strain SPO22, hits give low values 1 | locus YIL125W, strain kgd1, hits give low values 1 | locus YIR030C, strain dcg1, hits give low values 0.991 | locus YJL092W, strain hpr5, hits give low values 1.03 | locus YJL095W, strain BCK1 (second series), hits give low values 1.01 | locus YJL095W, strain BCK1, hits give low values 1.02 and 1.04 | locus YJL115W, strain asf1, hits give low values 0.999 | locus YJL129C, strain trk1, hits give low values 1.03 | locus YJL134W, strain LCB3, hits give low values 1.01 | locus YJL154C, strain vps35, hits give low values 1.01 | locus YJL164C, strain tpk1, hits give low values 0.974 | locus YJL166W, strain qcr8, hits give low values 1.03 | locus YJL168C, strain set2, hits give low values 0.993 | locus YJL187C, strain SWE1 (second series), hits give low values 1.01 | locus YJR043C, strain POL32, hits give low values 1.01 | locus YJR066W, strain TOR1, hits give low values 0.983 | locus YKL009W, strain mrt4, hits give low values 0.994 | locus YKL068W, hits give low values 1 | locus YKL085W, strain MDH1 (second series), hits give low values 1.01 | locus YKL085W, strain MDH1, hits give low values 1.01 | locus YKL160W, strain elf1, hits give low values 1.02 | locus YKR001C, strain vps1, hits give low values 0.997 | locus YKR026C, strain gcn3, hits give low values 0.97 | locus YKR091W, strain srl3, hits give low values 0.999 | locus YLL001W, strain dnm1, hits give low values 1.03 | locus YLL026W, hits give low values 1.02 | locus YLL041C, strain sdh2, hits give low values 1.01 | locus YLR027C, strain aat2, hits give low values 0.993 | locus YLR039C, strain RIC1, hits give low values 0.993 | locus YLR058C, strain SHM2, hits give low values 1.01 | locus YLR102C, strain apc9, hits give low values 0.998 | locus YLR113W, strain HOG1, hits give low values 1.04 | locus YLR221C, strain rsa3, hits give low values 1.01 | locus YLR258W, strain gsy2, hits give low values 0.992 | locus YLR262C, strain YPT6 (second series), hits give low values 1.01 | locus YLR262C, strain YPT6, hits give low values 1.04 | locus YLR268W, strain sec22, hits give low values 0.999 | locus YLR320W, strain mms22, hits give low values 0.982 | locus YLR330W, strain CHS5, hits give low values 1.01 | locus YLR342W, strain FKS1 (second series), hits give low values 1.03 | locus YLR342W, strain FKS1, hits give low values 1.02 | locus YLR357W, strain rsc2, hits give low values 1.03 | locus YLR370C, strain arc18, hits give low values 1 | locus YLR371W, strain rom2, hits give low values 1.01 | locus YLR384C, strain iki3, hits give low values 1.02 | locus YLR418C, strain cdc73, hits give low values 1.02 | locus YML016C, strain PPZ1, hits give low values 1 | locus YML032C, strain rad52, hits give low values 0.993 | locus YML120C, strain ndi1, hits give low values 1.03 | locus YML124C, strain tub3, hits give low values 0.992 | locus YMR058W, strain fet3, hits give low values 1.01 | locus YMR078C, strain ctf18, hits give low values 1 | locus YMR125W, strain sto1, hits give low values 1.01 | locus YMR129W, hits give low values 1.02 | locus YMR205C, strain PFK2, hits give low values 1.02 | locus YMR223W, strain ubp8, hits give low values 1 | locus YMR231W, strain pep5, hits give low values 1 | [1] 1.08 | locus YNL067W, strain RPL9B, hits give low values 1.02 | locus YNL071W, strain lat1, hits give low values 0.999 | locus YNL183C, strain NPR1, hits give low values 0.975 | locus YNL209W, strain ssb2, hits give low values 0.996 | locus YNL233W, strain BNI4, hits give low values 1 | locus YNL248C, strain rpa49, hits give low values 0.987 | locus YNL250W, strain rad50, hits give low values 0.992 | locus YNL271C, strain bni1, hits give low values 0.995 | locus YNL298W, strain CLA4, hits give low values 1.01 | locus YNL307C, strain MCK1, hits give low values 1 | locus YNL322C, strain KRE1 (second series), hits give low values 1.01 | locus YNR049C, strain mso1, hits give low values 1.01 | locus YNR052C, strain pop2, hits give low values 0.996 | locus YOL012C, strain htz1 0.89 | locus YOL147C, strain pex11, hits give low values 1 | locus YOR001W, strain rrp6, hits give low values 1.02 | locus YOR061W, strain CKA2, hits give low values 1.01 | locus YOR069W, strain VPS5, hits give low values 1 | locus YOR070C, strain gyp1, hits give low values 1 | locus YOR080W, strain dia2, hits give low values 1.01 | locus YOR083W, strain WHI5, hits give low values 1.02 | locus YOR106W, strain vam3, hits give low values 1.03 | locus YOR136W, strain idh2, hits give low values 1 | locus YOR144C, strain elg1, hits give low values 0.998 | locus YOR184W, strain ser1, hits give low values 1.01 | locus YOR231W, strain MKK1, hits give low values 1.06 | locus YOR265W, strain rbl2, hits give low values 1.01 | locus YOR270C, strain vph1, hits give low values 0.988 | locus YOR290C, strain snf2, hits give low values 0.969 | locus YOR316C, strain cot1, hits give low values 1 | locus YPL051W, strain arl3, hits give low values 1.03 | locus YPL078C, strain atp4, hits give low values 1.04 | locus YPL106C, strain sse1, hits give low values 0.998 | locus YPL240C, strain hsp82, hits give low values 0.97 | [2] 1.01 | locus YPL256C, strain CLN2, hits give low values 1.06 | locus YPR119W, strain clb2, hits give low values 0.991 | locus YPR141C, strain kar3, hits give low values 1 | locus YPR163C, strain tif3, hits give low values 1.01 | locus YPR167C, strain met16, hits give low values 0.996 | strain wtn01, hits give low values 0.99

c1ccc2cc(CC3=NCCN3)ccc2c1
inactive: locus YAL040C, strain CLN3, hits give low values 1.01 | locus YCL061C, strain MRC1 (second series), hits give low values 1 | locus YDR363W, strain ESC2, hits give low values 1.02 | locus YER002W, strain NOP16, hits give low values 0.998 | locus YGR078C, strain PAC10, hits give low values 1.01 | [1] 1 | locus YNL128W, strain TEP1, hits give low values 1 | locus YNL153C, strain GIM3, hits give low values 0.982 | locus YNL175C, strain NOP13, hits give low values 1.01 | locus YNL197C, strain WHI3, hits give low values 1.02 | locus YNL224C, strain SQS1, hits give low values 1.01 | locus YOR083W, strain WHI5 (second series), hits give low values 1 | locus YPL055C, strain LGE1, hits give low values 1.01 | [2] 0.996

— PubChem BioAssay AID1159580 (chemical genetic matrix, 2015)
